Measured values taken from PubChem BioAssay (EPA / NIEHS).
“And” between values parts separate entries of the source, which are not always exact repeats. Equal entries are not always repeated. The source made the active and inactive calls. How the source made its calls: active means hit-call score of the fitted dose curve at least 0.9, where 1 is the maximum; inactive means score below 0.9.

Experiment: CCTE_Padilla_ZF_144hpf_TERATOSCORE: (Legacy) CCTE's 144 Hour Post-fertilization zebrafish Assay Teratoscore, Padilla Lab (AID 2283679);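 on AC50: zebrafish embryos with chorions exposed by immersion from 6-8 hpf to 5 dpf with daily renewal; teratogenicity score from eye scoring of death hatching and malformations at 144 hpf; higher score means more developmental defects relative to DMSO baseline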
Summary of the method: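 Larvae scored by eye at 144 hpf for death, hatching and malformations after a day in clean Hanks'. Before that, daily-renewed exposure at 80 uM (0.4% DMSO, 26C) from roughly 6-8 hpf through 5 dpf, 4 embryos per chemical.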

| Structure (SMILES) | AC50 | outcome |
| --- | --- | --- |
| Clc1ccc(C(c2ccc(Cl)cc2)C(Cl)(Cl)Cl)cc1 | 3.44 µM (active) | – |
| COc1cc(C=O)cc2c1[C@H](COC(N)=O)[C@]1(OC(C)=O)ON2C[C@H]2[C@@H]1N2C(C)=O | – | inactive |
| [O-][Cl+]O | – | inactive |
| O=Cc1ccco1 | – | inactive |
| O=C(N[C@H](c1ccccc1)[C@@H]1CN2CCC1CC2)c1c(Cl)ccc(C(F)(F)F)c1Cl | 50.8 µM (active) | – |
| CC(C)(OOC(C)(C)c1ccccc1)c1ccccc1 | 15.4 µM (active) | – |
| CCCCCCCCn1sccc1=O | 0.523 µM (active) | – |
| O=C(Nc1ccccc1)c1ccccc1I | 5.47 µM (active) | – |
| CC(O)CCO (configuration not stated) | – | inactive |
| ClC1=C(Cl)[C@]2(Cl)[C@H]3[C@H]([C@@H]4C=C[C@H]3C4)[C@@]1(Cl)C2(Cl)Cl | 976 nM (active) and 4.66 µM (active) | – |
| OCCOCCO | – | inactive |
| O=[N+]([O-])c1ccc(Oc2ccc(Cl)cc2Cl)cc1 | 7.79 µM (active) | – |
